Shown are actives, neighbours in structure and some others; about 3.9% of the full set was active somewhere.
HT1080-NT tox – kills 2HG-producing HT-1080-NT fibrosarcoma cells | HT-1080-NT fibrosarcoma viability, CellTiter-Glo ATP luminescence, 48 h | Potency, µM (series often up to 46.1 µM), inactives show at the top dose activity, negative = less viability, most hits filed as cytotoxic | hit rate 1.6% among 360,000 | AID 686970;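 also: NT is the 2HG producing partner of a matched IDH1 knockdown line; 0% = DMSO-treated cells and -100% = media-only wells without cells; nearly all actives have a fitted effect of over 55% in size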
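HT-1080-NT; 750 cells/well; 5% FBS RPMI; 48 h compound, 37 degrees C; CellTiter-Glo luminescence; curve fitting and curve-class assignment.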
HT1080 IDH1KD tx – kills HT-1080 cells with IDH1 knockdown; HT-1080 IDH1 knockdown viability, ATP luminescence, 48 h; Potency, µM (titrated, usually from 46.1 µM), without a hit: at the top dose activity, negative = toxicity, actives largely listed as cytotoxic; hit rate 2% among 360,000; AID 686971;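 also: 0% = DMSO wells and -100% = cell-free medium wells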
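% activity derives from luminescence (CellTiter-Glo), normalised to DMSO and no-cell wells. HT-1080-IDH1KD cells, 750/well, had 48 h compound exposure at 37 °C.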
TGFb SMAD3 inh – inhibitors of TGF-b signaling; AID 588855; Potency, µM (series often up to 46.1 µM), without a hit: top-dose activity, negative = inhibition, most hits filed as inhibitors; hit rate 1.2% among 410,000; HepG2 CAGA-GFP TGF-b/SMAD3 reporter, GFP fluorescence, 18 h; TGF-beta stimulated, 500 pg/mL final; also: % is scaled to controls: 0 for no effect and ±100 for the full control effect; nearly all actives have a fitted effect of over 65% in size
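Inhibition of TGF-beta-driven CAGA-GFP reporter expression in HEPG2 cells is measured by cellular GFP fluorescence after 18 h stimulation with 500 pg/mL recombinant TGF-beta in 1% FBS medium at 37 degrees C.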
S2 tox – viability counter-screen for ATXN expression inhibitors; S2 cells (HEK-293 line with an ATXN2-luciferase reporter) viability, CellTiter-Fluor protease fluorescence, 24 h; Potency, µM (highest dose often 56.7 µM), usual class: cytotoxic; hit rate 0.49% among 400,000; AID 651635; also: nearly all actives have a fitted effect of over 40% in size
ATXN2 expr inh – reduces ATXN2 reporter expression in HEK-293 cells. HEK-293 ATXN2-luciferase reporter, luminescence, 24 h. Potency, µM (highest dose often 57 µM), inactives show at the top dose activity change, negative = inhibition, hits mostly inhibitors. hit rate 0.72% among 360,000. AID 1745845; also: % is scaled to controls: 0 for no effect and ±100 for the full control effect; nearly all actives have a fitted effect of over 55% in size
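ATXN2-luciferase reporter cells (luciferase flanked by upstream and downstream ATXN2 gene portions) were treated 24 h at 37 °C with compounds at up to 57 uM. SteadyGlo luminescence gave expression; GF-AFC fluorescence gave viability.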
HepG2 tox-1 – kills HepG2 cells in TGF-b inhibitor counter-screen; HepG2 CAGA-GFP viability, ATP luminescence, 18 h; Potency, µM (doses to about 46.1 µM), without a hit: at the top dose activity change, negative = cytotoxicity, usual class: cytotoxic; hit rate 0.76% among 410,000
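CellTiter-Glo luminescence gave cytotoxicity after 18 hours at 37 degrees C. The cells were HepG2 CAGA-GFP in 1% FBS DMEM, stimulated with 500 pg/mL TGF-beta after compound addition. %Activity was normalised to no-cell wells (complete cell-killing) and DMSO (no toxicity), and curves were fitted and classified.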
TGFb confirm – TGF-b pathway inhibition, cherry-pick retest. shares compounds with TGFb SMAD3 inh. HepG2 CAGA-GFP TGF-b reporter, GFP fluorescence, 18 h; cells stimulated with TGF-beta, 500 pg/mL. Potency, µM (series often up to 46.1 µM), inactives show top-dose activity, negative = inhibition, usual class: inhibitors. hit rate 63% among 1,600. AID 720534; also: % is scaled to controls: 0 for no effect and ±100 for the full control effect; nearly all actives have a fitted effect of over 65% in size
HepG2 tox-2 – counter-screen for TGF-b inhibitors: cytotoxicity in HepG2 cells | shares compounds with TGFb SMAD3 inh | HepG2 CAGA-GFP viability, ATP luminescence, 18 h; cells stimulated with TGF-beta, 500 pg/mL | Potency, µM (doses to about 46.1 µM), for inactives: at the highest dose activity, negative = cytotoxicity, actives largely listed as inhibitors | hit rate 27% among 1,600 | AID 720535; also: % is scaled to controls: 0 for no effect and ±100 for the full control effect; nearly all actives have a fitted effect of over 70% in size
CCL64 TGFb inh – TGF-b inhibition, CCL64 orthogonal assay. shares compounds with TGFb SMAD3 inh. CCL64 CAGA-GFP reporter, TGF-b stimulated, GFP fluorescence, 18 h. Potency, µM (titrated, usually from 46.1 µM), for the others: at the top dose activity, negative = inhibition, hits mostly inhibitors. hit rate 41% among 1,600. AID 720536; also: nearly all actives have a fitted effect of over 65% in size
TGFb COP inh – TGF-b inhibition validated with COP promoter | shares compounds with TGFb SMAD3 inh | HepG2 COP-GFP TGF-b reporter, GFP fluorescence, 18 h; cells stimulated by added recombinant TGF-beta | Potency, µM (top dose mostly 46.1 µM), inactives show at the top dose activity, negative = inhibition, hits mostly inhibitors | hit rate 3% among 1,600; also: nearly all actives have a fitted effect of over 70% in size
* hit, by the source's call; i = inactive; ? = inconclusive; · = no result shown; [ ] = dose if it differs, or a comment. Calls follow the shape of the dose curve; as a rule, active = well fitted curve in the direction sought with a large enough effect; inconclusive = small, poorly fitted or top-dose-only effect, or another doubt; inactive = no such curve, though single readings can be large; an effect the other way counts as inactive or inconclusive. Potency is read from the fitted curve at half-maximal effect.

SMILES	HT1080-NT tox	HT1080 IDH1KD tx	TGFb SMAD3 inh	S2 tox	ATXN2 expr inh	HepG2 tox-1	TGFb confirm	HepG2 tox-2	CCL64 TGFb inh	TGFb COP inh
CN1/C(=C\C(=S)NC(=O)c2ccccc2Cl)C(C)(C)c2ccccc21	-19%	-19%	-22%	i	-14%	-12%	·	·	·	·
CC(=O)c1cccc(-c2cnc3c(NC=O)cc(-c4ccccc4F)cn23)c1	-24%	-23%	6.3µM*	i	?	5%	6.5µM*	-14%	1.5µM*	5%
CCN(CC)CCOC(=O)c1ccc(N/C=C(/C#N)c2nc(-c3cccc(OC)c3)cs2)cc1	-2%	15%	14%	i	-10%	-8%	·	·	·	·
O=C(CCC(=O)c1ccc(F)cc1)Nc1cccc(S(=O)(=O)Nc2cccc(Cl)c2)c1	-19%	-30%	13µM*	i	0%	-28%	?	?	?	19%
CCC(=O)N1CCc2cc(Br)cc(S(=O)(=O)CCC(=O)N3CCN(c4ccccc4F)CC3)c21	·	·	4%	i	1%	12%	·	·	·	·
O=C1N[C@@H](c2ccccc2)COC(=O)[C@@H](Cc2ccc(F)cc2)C/C=C\C[C@@H]1CC(=O)N(CCO)Cc1ccccc1	-12%	-3%	13µM*	?	0%	-4%	16µM*	?	?	45%
COc1ccc(NC(=O)c2c(Nc3ccccc3)sc(C(=O)c3ccc(F)cc3)c2N)cc1	?	?	3.2µM*	i	?	-58%	-22%	-27%	?	-1%
CC(C)C(=O)Nc1cccc(C(F)(F)F)c1	·	·	·	i	11%	·	·	·	·	·
CC(=O)OC(C)(C)/C=C/C(=O)[C@](C)(O)C1[C@H](O)C[C@@]2(C)C3CC=C4C(C=C(O[C@@H]5O[C@H](CO)[C@@H](O)[C@H](O)[C@H]5O)C(=O)C4(C)C)[C@]3(C)C(=O)C[C@]12C (stereo partly specified)	?	23µM*	5µM*	?	0%	-31%	5.2µM*	?	3.3µM*	3%
COc1ccc(N(Cc2nnc3n2CCCCC3)C(=O)Nc2cccc(C)c2)cc1Cl	·	·	15%	i	8%	-6%	·	·	·	·
O=C(O)c1ccc(CNc2ncnc3nc[nH]c23)cc1	21%	25%	·	·	·	·	·	·	·	·
COc1ccccc1CNc1nc2cc(-c3ccc(OC)c(OC)c3)sc2c(=O)n1C	-24%	-11%	?	i	0%	4%	·	·	·	·
CCOC(=O)C(=O)NNc1ccc(C)cc1	?	-2%	0%	i	-3%	-28%	·	·	·	·
COc1ccc(C(=O)/C=C2\C(=O)Nc3ccc(Br)cc32)cc1	?	?	?	?	?	-43%	·	·	·	·
COC(=O)c1[nH]c2ccc(C)cc2c1NC(=O)CN1CCc2cc(OC)c(OC)cc2C1	-10%	-11%	2%	i	-4%	-17%	·	·	·	·
Cc1ccc(NC(=O)c2cc(S(=O)(=O)N3CCCCC3)c[nH]2)cc1N(C)C	·	·	1%	i	-1%	0%	·	·	·	·
COc1ccc(C)c2sc(N(CCCN(C)C)C(=O)c3ccc(S(=O)(=O)N4CCc5ccccc5C4)cc3)nc12	?	?	5µM*	·	28µM*	7.1µM*	4.6µM*	5.2µM*	5.2µM*	?
CC1=NC(=O)C(N=Nc2ccccc2)N1c1ccccc1 (stereo unspecified)	-4%	-3%	-27%	?	15%	-24%	·	·	·	·
NC(c1csc(NC(=O)Nc2cccc(Cl)c2)n1)c1ccccc1Cl (stereo unspecified)	?	?	10µM*	?	?	-89%	18µM*	?	?	73%
O=C(/C=C/c1cccc([N+](=O)[O-])c1)c1ccc2c(c1)OCCO2	?	?	?	i	-5%	-31%	·	·	·	·
COc1ccc2nc(Nc3nc(CSc4nc5ccccc5[nH]4)cc(=O)[nH]3)nc(C)c2c1	?	?	2.8µM*	i	0%	4%	8.2µM*	?	18µM*	26%
COc1ccc(Cl)cc1NC(=O)C1COc2ccccc2O1 (stereo unspecified)	3%	5%	-12%	i	8%	-18%	·	·	·	·
CCc1cccc(NC(=O)CN(C)S(=O)(=O)c2ccc3c(c2)n(C)c(=O)c(=O)n3C)c1	·	·	-6%	i	12%	-2%	·	·	·	·
CC(=O)Nc1ccc(-c2ccnc3c2CC(C(=O)Nc2cccc(OC(F)(F)F)c2)O3)cc1 (stereo unspecified)	?	?	?	?	?	-23%	·	·	·	·
Cc1cc(C)c2cc(C(=O)N3CCC(C(=O)c4ccc(F)cc4)CC3)[nH]c2c1	?	?	11µM*	i	-26%	-6%	9.2µM*	-24%	?	14%
SMILES	HT1080-NT tox	HT1080 IDH1KD tx	TGFb SMAD3 inh	S2 tox	ATXN2 expr inh	HepG2 tox-1	TGFb confirm	HepG2 tox-2	CCL64 TGFb inh	TGFb COP inh
COC(=O)C1CCC(=O)N1C(c1ccc(OC)cc1)c1cc(OC)c(OC)c(OC)c1 (stereo unspecified)	1.2µM*	?	2µM*	?	4%	2%	?	-2%	5.8µM*	?
COc1cc(/C=C(\C#N)c2nc3ccccc3[nH]2)cc(Br)c1OCc1ccccc1	?	?	11µM*	·	?	-29%	?	?	-19%	22%
Cc1ccc(NS(=O)(=O)c2ccc(N3CCN(c4ccc(O)cc4)CC3)c([N+](=O)[O-])c2)c(C)c1	?	?	14µM*	i	?	-4%	12µM*	?	?	69%
O=C(O)c1ccc(/C=C2\COc3ccccc3C2=O)cc1	?	?	14µM*	i	-34%	-20%	16µM*	16µM*	-89%	26%
CCc1c(C)c(C#N)c2nc3ccccc3n2c1NC	-5%	-2%	35%	i	8%	-2%	·	·	·	·
Cc1ccc(OCC(=O)N/N=C\c2cn(Cc3ccccc3)c3ccccc23)cc1C	-18%	-13%	11µM*	i	-13%	-7%	5.2µM*	5.2µM*	4%	-22%

Compound activity deposited in PubChem BioAssay by National Center for Advancing Translational Sciences (NCATS).
